Assay outcomes: PubChem BioAssay, National Center for Advancing Translational Sciences (NCATS)
In the library only some 1.4% were active in any assay of this set; here they are far more common.
KCNH2 WT inh – KCNH2 (human, wildtype) channel inhibition | Q12809 | U2OS, BacMam KCNH2, thallium flux FluxOr; hits give low values | activity change, % at 1.84 µM | 340,000 tested, 0.37% active;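 active means maximum activity change below -70%; inconclusive means maximum activity change between -70% and -50%; inactive means maximum activity change above -50%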; further: on the % scale 0 is the no-effect control and ±100 the full control effect
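U2OS cells were transduced with wild-type KCNH2 virus (2.03 x 10^8 / mL) for 4 h at room temperature, then cultured overnight at 37 C. Thallium flux was read with FluxOr dye. Rate constants were normalized to DMSO controls.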
KCNH2 3.1 inh – inhibitors of human KCNH2 3.1 potassium channel isoform. U2OS KCNH2 3.1, thallium flux FluxOr; hits give low values. activity change, % (tested at about 1.8 µM). 340,000 tested, 0.95% active. AID 720553;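 active means maximum activity change below -70%; inconclusive means maximum activity change from -70% to -50%; inactive means maximum activity change above -50%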;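 further: thallium influx rate constant from kinetic fluorescence after stimulation buffer; on the % scale 0 is the no-effect control and ±100 the full control effect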
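We transduce U2OS cells with the mutant 3.1 virus, culture them overnight, load FluxOr with Red40 quencher for 45 min, then add stimulation buffer and read kinetically for 2 min to derive a normalized rate constant.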
p53 reactivator – mutant p53 re-activation in reporter cells | H1299 p53-A138V BP100-luciferase reporter, luminescence, 24 h | Potency, µM (titrated, usually from 92.2 µM), without a hit: at the highest dose activity change, positive = activation, usual class: activators | 320,000 tested, 0.063% active | AID 504706; further: potency means the concentration at half of the fitted maximal effect; % of control where 0% means no effect; nearly all actives have a fitted effect of over 45% in size
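p53-null H1299 cells stably carrying temperature-sensitive p53-A138V and a BP100-luciferase reporter were pinned with compounds (4-point, 1:5 series) and held 24 hrs at 37 deg C. Luminescence was read 10 min after detection reagent.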
S-ASM inh – inhibitors of human secretory acid sphingomyelinase; P17405; placental ASM, HMU-PC fluorogenic substrate, 60 min; Potency, µM (top dose mostly 57.5 µM), without a hit: top-dose activity change, negative = inhibition, most hits filed as inhibitors; 340,000 tested, 0.006% active; AID 504937; further: potency means the concentration at half of the fitted maximal effect
Target sequence (P17405 47-631 limits assumed): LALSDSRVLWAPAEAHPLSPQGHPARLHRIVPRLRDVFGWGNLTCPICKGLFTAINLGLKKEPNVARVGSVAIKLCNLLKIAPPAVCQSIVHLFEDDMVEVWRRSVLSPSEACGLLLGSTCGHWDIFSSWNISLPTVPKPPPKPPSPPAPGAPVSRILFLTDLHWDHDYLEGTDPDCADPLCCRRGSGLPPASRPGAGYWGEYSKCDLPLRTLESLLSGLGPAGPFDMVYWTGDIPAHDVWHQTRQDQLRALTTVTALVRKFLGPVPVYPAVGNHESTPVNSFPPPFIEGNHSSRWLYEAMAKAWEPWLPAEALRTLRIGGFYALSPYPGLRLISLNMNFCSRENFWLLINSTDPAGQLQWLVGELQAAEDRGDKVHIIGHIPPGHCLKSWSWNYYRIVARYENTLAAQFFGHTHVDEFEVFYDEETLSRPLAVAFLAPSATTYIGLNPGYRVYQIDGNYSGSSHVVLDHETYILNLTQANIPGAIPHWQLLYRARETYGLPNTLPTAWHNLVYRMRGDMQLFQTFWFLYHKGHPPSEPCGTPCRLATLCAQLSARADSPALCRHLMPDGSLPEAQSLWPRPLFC
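Human placenta-derived ASM preincubated with compound 10 min at room temperature, then reacted with 9 uM (final) fluorogenic HMU-PC substrate for 60 min at 37 C. Stop solution raises pH to 10; fluorescence read at Ex 386/Em 447 nm.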
uPA generation – cell surface uPA generation inhibition; cell surface uPA generation assay, qHTS; AID 540303; Potency, µM (top dose mostly 38.3 µM), for the others: at the top dose activity change, negative = inhibition, actives largely listed as inhibitors; 330,000 tested, 0.31% active; active means well fitted inhibition curve with a large enough effect; inconclusive means small, poorly fitted or top-dose-only effect; inactive means no such curve, though single readings can be large or run the other way; tested in mouse RAW 264.7 cells; further: potency means the concentration at half of the fitted maximal effect; on the % scale 0 is the no-effect control and ±100 the full control effect; nearly all actives have a fitted effect of over 55% in size
Mm-Cpn inhibitor – inhibitors of Methanococcus maripaludis chaperonin TRiC (MmCpn); Potency, µM (series often up to 76.9 µM), for the others: at the highest dose activity, negative = inhibition, most hits filed as inhibitors; purified Mm-Cpn ATPase, ADP Transcreener TR-FRET; AID 504842; 330,000 tested, 0.031% active; further: potency means the concentration at half of the fitted maximal effect; on the % scale 0 is the no-effect control and ±100 the full control effect; nearly all actives have a fitted effect of over 80% in size
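Quantitative HTS used 25 nM Mm-CPN and 10 uM ATP in magnesium/KCl Tris buffer, pH 7.4, with 1 mM DTT. Hydrolysis ran 30 min at 37°C; ADP was read by HTRF.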
* = called active by the depositor. Unless noted, the call rests on the fitted dose curve; in most records, active means well fitted curve in the direction sought with a large enough effect; inconclusive means small, poorly fitted or top-dose-only effect, or another doubt; inactive means no such curve, though single readings can be large; an effect the other way counts as inactive or inconclusive.

Results for CSC[C@H]1CN(CCc2ccccc2)C(=O)[C@@H]1CC(=O)Nc1ccccc1 ?
KCNH2 WT inh: -2.4; KCNH2 3.1 inh: -8.5

What do the screens show for `O=C(CSc1nc2c(cnn2-c2cccc(Cl)c2)c(=O)[nH]1)NCCC1=CCCCC1`?
KCNH2 WT inh: 10.7; KCNH2 3.1 inh: 18.3; p53 reactivator: 0.1%; S-ASM inh: -0.3%; uPA generation: 0.1%; Mm-Cpn inhibitor: 0.4%

What do the screens show for `CC(=O)c1cccc(N/C=C\C(=O)c2ccc(C)cc2)c1`?
KCNH2 WT inh: -0.3; KCNH2 3.1 inh: 10.7; p53 reactivator: 35.5µM*; S-ASM inh: 44.2%; uPA generation: -8.0%; Mm-Cpn inhibitor: 0.2%

How did CCSc1cnn(-c2ccccc2)c(=O)c1SCC do in these assays?
KCNH2 WT inh: 6.4; KCNH2 3.1 inh: 15.5; p53 reactivator: -3.2%; S-ASM inh: -0.2%; uPA generation: -12.6%; Mm-Cpn inhibitor: inconclusive

What do the screens show for `CCOC(=O)Oc1c(OC)cc(C(=O)O[C@@H]2C[C@@H]3CN4CCc5c([nH]c6cc(OC)ccc56)[C@H]4C[C@@H]3[C@H](C(=O)OC)[C@H]2OC)cc1OC`?
KCNH2 WT inh: -18.6; KCNH2 3.1 inh: -7.3; p53 reactivator: -0.9%; S-ASM inh: -5.4%; uPA generation: -23.0%; Mm-Cpn inhibitor: -4.4%

How did CC(C)(C)[C@H](NC(=O)c1ccc(N)c(Cl)c1)C(=O)N1CCC[C@H]1C(=O)N[C@H](C#N)Cc1nn[nH]n1 do in these assays?
Mm-Cpn inhibitor: 0.6%

How did COCCn1cnnc1SCC(=O)Nc1sc2c(c1C#N)CCC2 do in these assays?
KCNH2 WT inh: 6.7; KCNH2 3.1 inh: 5.4; p53 reactivator: 14.5%; S-ASM inh: 3.1%; uPA generation: 1.4%; Mm-Cpn inhibitor: -0.4%

What do the screens show for `Cc1cc(C(=O)N/N=C/c2ccc([N+](=O)[O-])o2)c(C)o1`?
KCNH2 WT inh: -14.1; KCNH2 3.1 inh: -92.4*; p53 reactivator: -11.2%; S-ASM inh: -1.9%; uPA generation: 10µM*; Mm-Cpn inhibitor: -0.8%

How did COc1cccc(/C=C/C(=O)OCC(=O)NCCCc2ccccc2)c1OC do in these assays?
KCNH2 WT inh: -9.8; KCNH2 3.1 inh: -2.1; p53 reactivator: 2.2%; S-ASM inh: 5.2%; uPA generation: 4.6%; Mm-Cpn inhibitor: -1.0%

How did O=C(NCc1ccc2c(c1)OCO2)c1ccc(Cl)c(S(=O)(=O)N2CCOCC2)c1 do in these assays?
KCNH2 WT inh: 0.1; KCNH2 3.1 inh: -93.7*; p53 reactivator: -3.1%; S-ASM inh: -1.5%; Mm-Cpn inhibitor: 0.9%

Results for Cn1nnnc1Sc1ncnc2scc(-c3ccc(C#N)cc3)c12 ?
p53 reactivator: -42.5%; S-ASM inh: 2.0%; uPA generation: inconclusive; Mm-Cpn inhibitor: inconclusive

Results for CCN1CCN(C(c2ccc(OC)cc2)C(O)C(=O)c2c[nH]c3ccccc23)CC1 (stereo not given) ?
KCNH2 WT inh: -104.1*; KCNH2 3.1 inh: -99.0*; p53 reactivator: 1.4%; S-ASM inh: 3.3%; uPA generation: 9.3%; Mm-Cpn inhibitor: -1.9%

How did CCN(CC)c1ccc(/C=C/C(=O)c2ccc(Br)cc2)cc1 do in these assays?
KCNH2 WT inh: -166.7*; KCNH2 3.1 inh: inconclusive; p53 reactivator: inconclusive; S-ASM inh: 13.4%; uPA generation: 2.9%; Mm-Cpn inhibitor: -2.4%

What do the screens show for `Cc1cc2c(=O)[nH]c(N)nc2[nH]1`?
KCNH2 WT inh: -8.2; KCNH2 3.1 inh: 3.8

How did CCN(CC)S(=O)(=O)c1cccc(C(=O)Nc2ccc(S(=O)(=O)NC3=NCCCCC3)cc2)c1 do in these assays?
KCNH2 WT inh: 3.5; KCNH2 3.1 inh: 3.2; p53 reactivator: -2.5%; S-ASM inh: 17.9%; uPA generation: -1.9%; Mm-Cpn inhibitor: -0.2%

What do the screens show for `Cc1ccccc1NC(=O)C(C)Sc1nnc(CN2CCCC2)n1Cc1ccccc1` (stereo not given)?
KCNH2 WT inh: 4.9; KCNH2 3.1 inh: 5.1

How did FC(F)(F)c1ccc2c(c1)[nH]c(=S)n2C1CC1 do in these assays?
KCNH2 WT inh: -161.6*; KCNH2 3.1 inh: -200.7*; p53 reactivator: -1.1%; S-ASM inh: 3.3%; uPA generation: -3.7%; Mm-Cpn inhibitor: 1.3%

How did Cc1ccccc1-c1nc(CN2CCC(C(=O)NCCC3=CCCCC3)CC2)c(C)o1 do in these assays?
KCNH2 WT inh: -77.8*; KCNH2 3.1 inh: -70.8*; p53 reactivator: -52.1%; S-ASM inh: -1.7%; uPA generation: 1.9%; Mm-Cpn inhibitor: 1.6%

What do the screens show for `COc1ccc(-c2c[n+]3c4n2CCCCC4=C(c2ccc(Br)cc2)C3)cc1`?
KCNH2 WT inh: 16.7; KCNH2 3.1 inh: -168.9*; p53 reactivator: 1.8%; S-ASM inh: 202.2%; Mm-Cpn inhibitor: -1.5%

How did O=C(NCCCc1ccccc1)c1cccc([N+](=O)[O-])c1 do in these assays?
KCNH2 WT inh: -1.4; KCNH2 3.1 inh: 4.2; p53 reactivator: 12.3%; S-ASM inh: 6.3%; uPA generation: -1.6%; Mm-Cpn inhibitor: 3.3%

Results for NC(N)=N/N=C(\N=Nc1ccccc1)c1ccc(Cl)cc1 ?
KCNH2 WT inh: 13.1; KCNH2 3.1 inh: -41.3; S-ASM inh: -23.2%; uPA generation: -3.1%

Results for CC(=O)c1ccccc1C(=O)N1CCC(CCC(=O)NCc2ccc(F)cc2)CC1 ?
KCNH2 WT inh: -1.8; KCNH2 3.1 inh: 7.8

How did OCc1c(OCc2cccc(F)c2)ccc2ccccc12 do in these assays?
KCNH2 WT inh: -2.8; KCNH2 3.1 inh: -81.5*; p53 reactivator: 17.6%; S-ASM inh: -0.1%; uPA generation: 12.2%; Mm-Cpn inhibitor: -0.8%

Results for CCOc1ccc2c(ccc(/C=C/c3cc(C)c4cccnc4c3O)[n+]2C)c1 ?
KCNH2 WT inh: 23.2; KCNH2 3.1 inh: -8.5; S-ASM inh: -22.6%; uPA generation: -5.1%

How did CC(C)/C=C/C(=O)N1CCC(N2CCC(C(=O)NCC3CCCO3)CC2)CC1 (stereo not given) do in these assays?
KCNH2 WT inh: 24.0; KCNH2 3.1 inh: 7.7

How did COc1ccc(C(=O)N/C(=C\c2ccc(-c3cccc([N+](=O)[O-])c3)o2)C(=O)NCCCN2CCOCC2)cc1 do in these assays?
KCNH2 WT inh: 8.4; KCNH2 3.1 inh: -6.3

How did OC(CN1C2=NCCN2c2ccccc21)c1ccccc1 (stereo not given) do in these assays?
KCNH2 WT inh: 2.7; KCNH2 3.1 inh: -24.8; p53 reactivator: -9.1%; S-ASM inh: -0.8%; uPA generation: -3.1%; Mm-Cpn inhibitor: 2.0%

Results for O=C(NCCN1CCOCC1)C(=O)NCC1OCCN1S(=O)(=O)c1ccc(Cl)cc1 (stereo not given) ?
KCNH2 WT inh: 17.4; KCNH2 3.1 inh: 18.9
